14-3-3 PPI: alters human 14-3-3 gamma binding to Raf peptide | 0.19% of 160,000 active | FP, 14-3-3gamma / TMR-pS259-Raf peptide binding | inhibition, % at 40 µM | AID 422 | P61981; in the data active means inhibition above about 30%
Target sequence (P61981 whole entry, looked up): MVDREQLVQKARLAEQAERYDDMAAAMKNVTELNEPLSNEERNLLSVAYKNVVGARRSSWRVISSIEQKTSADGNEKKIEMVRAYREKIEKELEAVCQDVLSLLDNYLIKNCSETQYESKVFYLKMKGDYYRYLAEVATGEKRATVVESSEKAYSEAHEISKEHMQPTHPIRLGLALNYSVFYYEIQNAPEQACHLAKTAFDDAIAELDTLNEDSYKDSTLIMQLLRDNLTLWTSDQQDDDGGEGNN
Each line names hits and unclear results; the compound was inactive in the other large screens. Only a selection was taken, and hits are over-represented in it overall.

O=C(Nc1cc(C(F)(F)F)ccc1Oc1ccc(Cl)cc1)c1ccc(F)cc1	none
CC(=O)C1=C(C)NC2(O)c3ccccc3C(=O)C12O (stereo not given)	none
O=C1CC(c2cccc(C(F)(F)F)c2)c2cc3c(cc2N1)OCCO3 (stereo not given)	none
Cc1ccc(OCc2nc(-c3cccnc3)no2)c(C)c1	none
CCCSc1nnc2c(n1)OC(C)Nc1ccccc1-2 (stereo not given)	none
CC1CCCN(c2cc(NCCCC(=O)O)c3c4c(onc24)-c2ccccc2C3=O)C1 (stereo not given)	14-3-3 PPI 51
Cc1cc(C)cc(-n2ccnc2SCC(=O)N2CCc3ccccc32)c1	none
COCC(=O)Cc1nc(N)nc(Nc2ccc(C)cc2)n1	none
Cc1cccc(C(=O)Nc2cccc(NC(=O)c3ccc(F)cc3)c2)c1	none
CCOC(=O)C(NS(=O)(=O)c1ccccc1)(C(F)(F)F)P(C)(=O)OC(C)C (stereo not given)	none
COc1ccc2cc3cc(C(=O)N4CCCC4)oc3nc2c1	none
CCOC(=O)Cc1ccc(NCc2cccs2)cc1	none
Cc1ccc(NS(=O)(=O)c2ccc3c(c2)CCC(=O)N3)c(C)c1	none
COC(=O)Cn1cc(C(=O)C2CC2)c2ccccc21	14-3-3 PPI 50
C=CCSc1nnc2c(n1)OC(c1ccc(N(C)C)cc1)Nc1ccccc1-2 (stereo not given)	14-3-3 PPI 38
Cc1ccc(C)c(C(=O)COC(=O)c2ccccc2Sc2ccc([N+](=O)[O-])cc2)c1	none
COc1ccc(/C(O)=C2\C(=N)N(c3ccc([N+](=O)[O-])cc3C)C3=C(C(=O)CCC3)C2c2cc(OC)c(OC)c(OC)c2)cc1 (stereo not given)	none
COc1ccc(N2CCN(CCNC(=O)c3cccn4c(=O)c5ccc(Cl)cc5nc34)CC2)cc1	none
O=C(C1CCC1)N1CCc2cc(S(=O)(=O)NCCN3CCCC3)ccc21	none
COc1ccc(N2CCN(CCNC(=O)c3cccn4c(=O)c5cc6ccccc6cc5nc34)CC2)cc1	14-3-3 PPI 179
O=C1c2ccc(Br)cc2C(=O)N1c1ccc(Oc2ccccc2)cc1	none
C=CCSc1nnc2c(n1)OC(c1cccc(C)n1)Nc1ccccc1-2 (stereo not given)	none
Nc1nc(N)nc(-c2ccccc2)n1	none
C=CCSc1nnc2c(n1)OC=Nc1ccc(Br)cc1-2	none
CC(C)Sc1nc2sc3c(c2c(=O)n1-c1ccccc1)CCC3	none
O=C(O)CSc1nnc2c(n1)OC1(CCCC1)Nc1ccccc1-2	none
COc1cccc2cc(-c3nc(NC(C)=O)sc3C)c(=O)oc12	none
COc1ccc(C=Nc2ccc3nc(-c4ccccc4)[nH]c3c2)cc1OC	none
Cc1cccc(Oc2cc([N+](=O)[O-])cc3c2C(=O)Nc2ccccc2O3)c1	none
COc1ccccc1N=Cc1c(O)c(C(=O)Nc2ccccc2OC)cc2ccccc12	14-3-3 PPI 78
NC(=O)c1c(NC(=O)c2cc3n(n2)C(C(F)(F)F)CC(c2ccco2)N3)sc2c1CCCC2 (stereo not given)	none
Cc1ccccc1NC(=O)CN(c1cccc(C)c1C)S(=O)(=O)c1ccccc1	none
Cc1ccc(C)c(Nc2cc(C(=O)NCc3ccccn3)c3ccccc3n2)c1	none
COc1ccccc1Oc1ccc(S(=O)(=O)NC(C)C(=O)O)cc1 (stereo not given)	none
CCOC(=O)C(CC(=O)O)N1CCCCC1 (stereo not given)	14-3-3 PPI 36
CCOc1ccc(/C(O)=C2\C(=O)C(=O)N(Cc3cccnc3)C2c2ccc(N(C)C)cc2)c(C)c1 (stereo not given)	none
O=C1Nc2ccccc2Oc2cc([N+](=O)[O-])cc(Oc3ccccc3)c21	none
Cc1ccc2cc3cc(C(=O)N4CC(C)CC(C)C4)oc3nc2c1 (stereo not given)	none
COc1ccc(Nc2ncnc3c2cnn3-c2ccc(C)cc2)cc1OC	none
Cc1cc(Br)c(O)c(C=Nc2ccc(N3CCOCC3)cc2)c1	none
Oc1ccc(NCc2cccs2)cc1	14-3-3 PPI 52
O=C(O)c1ccc(COc2cccc3ccccc23)o1	none
O=[N+]([O-])c1ccc(C=Nc2cc(-c3ccccc3)nn2-c2ccccc2)cc1	none
CCCN1C(=O)C2C(C(=O)Nc3ccc(C(C)C)cc3)C3C=CC2(O3)C1C(=O)NC1CCCC(C)C1C (stereo not given)	none

Screens as filed in PubChem.
